Consider ten compounds from PubChem BioAssay (EPA / NIEHS).

For assay [1], the target named is Estrogen receptor (Homo sapiens) (UniProt P03372). Description: CCTE_Deisenroth_AIME_384WELL_LUC_Active: CCTE's 384-well Estrogen Receptor Transactivation Assay with AIME metabolic competence (ERTA luciferase; metabolism positive), Deisenroth Lab (AID 2284030; active = hit-call score of the fitted dose curve at least 0.9, where 1 is the maximum). The procedure, abridged: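 VM7Luc4E2 breast cells were given, for 24 hours, medium pre-incubated for 2 hours with parent chemical (0.002-200 uM, 10 concentrations) and alginate-encapsulated phenobarbital/beta-naphthoflavone-induced rat hepatic S9. Luciferase gain of signal was fitted against 17beta-estradiol; n=4 or more.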
Estrogen receptor (Homo sapiens), sequence (P03372 whole entry, looked up): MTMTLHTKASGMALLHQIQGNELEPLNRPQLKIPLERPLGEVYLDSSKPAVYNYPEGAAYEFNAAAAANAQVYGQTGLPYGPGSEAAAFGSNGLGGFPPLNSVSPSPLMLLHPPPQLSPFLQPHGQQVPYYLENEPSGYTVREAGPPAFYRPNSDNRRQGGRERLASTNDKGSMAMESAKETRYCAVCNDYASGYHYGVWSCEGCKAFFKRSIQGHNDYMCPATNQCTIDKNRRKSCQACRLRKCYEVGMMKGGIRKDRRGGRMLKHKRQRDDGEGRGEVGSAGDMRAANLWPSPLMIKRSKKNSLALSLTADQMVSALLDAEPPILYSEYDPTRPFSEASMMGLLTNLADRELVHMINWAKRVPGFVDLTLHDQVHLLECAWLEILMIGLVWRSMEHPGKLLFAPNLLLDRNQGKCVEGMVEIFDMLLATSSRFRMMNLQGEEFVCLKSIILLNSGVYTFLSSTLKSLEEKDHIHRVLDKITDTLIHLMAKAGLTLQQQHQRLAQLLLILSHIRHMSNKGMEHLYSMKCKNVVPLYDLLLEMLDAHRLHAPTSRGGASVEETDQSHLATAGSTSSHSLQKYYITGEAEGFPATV

Assay [2] is described as follows: CCTE_Deisenroth_AIME_384WELL_CTox_Active: Cytotoxicity Assessment (CTOX) in CCTE's 384-well Estrogen Receptor Transactivation Assay with AIME metabolic competence (metabolism positive), Deisenroth Lab (AID 2284037; active = hit-call score of the fitted dose curve at least 0.9, where 1 is the maximum;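 also: chemicals first conditioned 2 h by alginate-bound induced rat liver S9 before cells; activity means signal loss indicating cell death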). The method in brief: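 Chemicals pre-incubated 2 hours with alginate-immobilised phenobarbital/beta-naphthoflavone-induced male Sprague Dawley rat liver S9, then conditioned medium applied 24 hour to VM7Luc4E2 cells. Viability by fluorogenic protease substrate; 10-point series 0.002 - 200 uM.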

The nature of assay [3]: CCTE_Deisenroth_AIME_384WELL_CTox_Inactive: Cytotoxicity Assessment (CTOX) in CCTE's 384-well Estrogen Receptor Transactivation Assay without AIME metabolic competence (metabolism negative), Deisenroth Lab (AID 2284039; active = hit-call score of the fitted dose curve at least 0.9, where 1 is the maximum;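 also: cell viability via live-cell protease substrate cleaved to fluorescent probe; loss of fluorescence signal means loss of viability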). The procedure, abridged: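 Fluorescent protease-substrate viability readout after 24 h exposure of VM7Luc4E2 cells to conditioned medium. Chemicals (0.002–200 uM) first sat 2 h over alginate-water beads, no S9. Data fitted bidirectionally, loss of signal meaning viability loss.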

Assay [4] is described as follows: CCTE_Shafer_MEA_dev_firing_rate_mean: CCTE's Neural Network Formation Assay for Mean Firing Rate, Shafer Lab (AID 2284031).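 As to AC50: curve fitted for loss of firing so AC50 reflects decreased mean firing rate.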 The method in brief:
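Rat primary cortical neurons were seeded on multielectrode arrays and treated from plating through day 12, with redosing at each feed. Spontaneous spiking was recorded four times; mean firing rate AUC was fitted downward against DMSO.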

A short description of assay [5]: CCTE_Shafer_MEA_dev_per_burst_spike_percent: CCTE's Neural Network Formation Assay for Percent of Spikes in a Burst, Shafer Lab (AID 2284032).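 As to AC50: fitted as a decrease in burst spike percentage below DMSO baseline.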 The method in brief:
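Rat primary cortical neurons on 16-electrode MEA wells, dosed from plating day 0 for 12 days with renewal on DIV 5 and 9; spikes-in-bursts percentage averaged over bursting electrodes, collapsed as AUC across days 5, 7, 9, 12; loss direction versus DMSO.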

The nature of assay [6]: CCTE_Shafer_MEA_dev_active_electrodes_number: CCTE's Neural Network Formation Assay for Number of Active Electrodes, Shafer Lab (AID 2284040; active = hit-call score of the fitted dose curve at least 0.9, where 1 is the maximum;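 as to AC50: potency for loss of active electrodes versus DMSO so lower counts are hits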). The method in brief:
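Primary rat cortical neurons on 16-electrode MEA wells, exposed from day 0 through day 12 with compound renewed at DIV 5 and 9 feeds. Active electrodes (mean firing ≥5 spikes/min) counted at DIV 5, 7, 9, 12; trapezoidal AUC across days, loss-of-signal versus DMSO.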

Assay [7] can be described thus: CCTE_Shafer_MEA_dev_burst_rate: CCTE's Neural Network Formation Assay for Burst Rate, Shafer Lab (AID 2284042).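 As to AC50: potency for loss of burst rate below DMSO control.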 The procedure, abridged: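 Exposure ran continuously over 12 days of network development in rat cortical cultures, with compound refreshed during full media changes on DIV 5 and 9. Single-electrode bursts per recording time, well-mean over active electrodes, trapezoidal AUC across days 5–12, fitted downward relative to DMSO.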

Assay [8] in a line: CCTE_Shafer_MEA_dev_bursting_electrodes_number: CCTE's Neural Network Formation Assay for Number of Bursting Electrodes, Shafer Lab (AID 2284043; active = hit-call score of the fitted dose curve at least 0.9, where 1 is the maximum;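 as to AC50: potency is for loss of bursting electrodes relative to DMSO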). The method in brief: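 Primary rat cortical neurons plated on 16-electrode MEA wells, exposed from day 0 with compound renewed at DIV 5 and 9. Electrodes bursting ≥1 burst per 2 min counted on days 5, 7, 9 and 12; trapezoidal AUC across days, fitted for loss versus DMSO.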

The nature of assay [9]: CCTE_Shafer_MEA_dev_per_burst_interspike_interval: CCTE's Neural Network Formation Assay for Burst Interspike Interval, Shafer Lab (AID 2284044).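 Also: mean spike spacing inside bursts as AUC over recordings on days 5 7 9 12.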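 As to AC50: potency for a decrease of within-burst interspike interval below DMSO level.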 The procedure, abridged:
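Mean interspike interval within single-electrode bursts, averaged over bursting electrodes, from rat cortical cultures on MEA plates recorded on days 5, 7, 9 and 12. Continuous compound exposure from plating; trapezoidal AUC fitted downward relative to DMSO.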

A short description of assay [10]: CCTE_Shafer_MEA_dev_burst_duration_mean: CCTE's Neural Network Formation Assay for Mean Burst Duration, Shafer Lab (AID 2284045). The method in brief: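 Primary rat cortical neurons on 48-well 16-electrode MEA plates, exposed from day 0 with renewal at DIV 5 and 9; spontaneous activity recorded on days 5, 7, 9, 12. Well-mean burst duration across bursting electrodes, collapsed as trapezoidal AUC; DMSO baseline.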

Assay [11] is described as follows: CCTE_Shafer_MEA_dev_interburst_interval_mean: CCTE's Neural Network Formation Assay for Mean Interburst Interval, Shafer Lab (AID 2284046).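 Also: well-mean interburst interval of bursting electrodes as AUC over four recording days; curve fitted for decrease in interburst interval relative to DMSO.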 The method in brief:
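Primary rat cortical neurons on PEI-coated 48-well MEA plates (laminin added with cells at plating) (16 electrodes/well), exposed from plating day 0 with renewal at DIV 5 and 9. Mean inter-burst interval averaged over bursting electrodes, AUC across days 5, 7, 9, 12; DMSO baseline.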

Assay [12] in a line: CCTE_Shafer_MEA_dev_inter_network_spike_interval_mean: CCTE's Neural Network Formation Assay for Mean Inter-network Spike Interval, Shafer Lab (AID 2284047). The method in brief:
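Mean time between consecutive network-spike peaks, recorded extracellularly (adaptive spike detection) on DIV 5, 7, 9 and 12, summarized as trapezoidal AUC. Rat cortical cultures on MEAs dosed continuously days 0–12, re-dosed at feeds; loss-of-signal fit relative to DMSO.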

Assay [13] can be described thus: CCTE_Shafer_MEA_dev_network_spike_number: CCTE's Neural Network Formation Assay for Number of Network Spikes, Shafer Lab (AID 2284048).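 As to AC50: fit as a loss of signal meaning fewer network spikes than DMSO.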 The procedure, abridged:
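Primary rat cortical neurons on PEI/laminin 48-well MEA plates, dosed from plating day 0 for 12 days, renewed at DIV 5 and 9. Network spike counts recorded DIV 5, 7, 9, 12, collapsed as trapezoidal AUC; DMSO baseline.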

Assay [14] in a line: CCTE_Shafer_MEA_dev_network_spike_peak: CCTE's Neural Network Formation Assay for Mean Number of Electrodes in Network Spike, Shafer Lab (AID 2284049).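 As to AC50: fitted for loss of signal meaning fewer electrodes in network spikes than DMSO.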 The procedure, abridged: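 Network-spike peak electrode count from recordings on days 5, 7, 9 and 12 was combined as trapezoidal area under the curve. Rat cortical cultures were treated continuously from plating, with compound renewed at each feed (DIV 5, 9); fits versus DMSO.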

Assay [15] in a line: CCTE_Shafer_MEA_dev_network_spike_duration_std: CCTE's Neural Network Formation Assay for Standard Deviation of Network Spike Duration, Shafer Lab (AID 2284052).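 Also: hits are decreases in network spike duration SD versus DMSO vehicle.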 The method in brief: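 Network spike duration variability was collapsed across recordings on days 5, 7, 9 and 12 by trapezoidal area-under-curve and fitted downward against DMSO. Cultures were rat cortical neurons on PEI-coated MEA plates, dosed continuously from plating, refed with compound DIV 5/9.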

The nature of assay [16]: CCTE_Shafer_MEA_dev_per_network_spike_spike_number_mean: CCTE's Neural Network Formation Assay for Mean Number of Spikes in a Network Spike, Shafer Lab (AID 2284053).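 As to AC50: fitted as decrease in spikes per network spike relative to DMSO.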 The method in brief: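 Mean spike count within each network spike, taken in a 0.05 s window at its peak, was recorded on days 5, 7, 9 and 12 and integrated as trapezoidal area under the curve. Rat cortical cultures on MEA plates received continuous compound from day 0, refreshed at medium changes on DIV 5 and 9.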

Assay [17] can be described thus: CCTE_Shafer_MEA_dev_per_network_spike_spike_percent: CCTE's Neural Network Formation Assay for Percent of Spikes in a Network Spike, Shafer Lab (AID 2284054). The method in brief:
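Rat primary cortical neurons were grown on 48-well MEA plates (16 electrodes/well), exposed from plating day 0 through day 12, with treatment renewed on DIV 5 and 9. Percent of spikes within 0.05 s network-spike peaks was measured, summarised as AUC across days 5, 7, 9, 12.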

Another assay concerns DIO2 (gene 1734). Description: CCTE_GLTED_hDIO2: CCTE's human Deiodinase 2 (DIO2) Inhibition Assay, Great Lakes Toxicology and Ecology Division (GLTED) Lab (AID 2284050; active = hit-call score of the fitted dose curve at least 0.9, where 1 is the maximum). The procedure, abridged:
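hDIO2 enzyme + test chem, 3 h → free iodide from substrate; step 2: Sandell-Kolthoff (Ce IV reduction by As, iodide-catalysed), spectrophotometric read. Triplicate plates; DMSO = baseline.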

For the next assay, the system named is DIO3 (gene 1735). Description: CCTE_GLTED_hDIO3: CCTE's human Deiodinase 3 (DIO3) Inhibition Assay, Great Lakes Toxicology and Ecology Division (GLTED) Lab (AID 2284055; active = hit-call score of the fitted dose curve at least 0.9, where 1 is the maximum;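 also: potency is for inhibition seen as loss of released iodide signal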). The method in brief:
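Absorbance from the Sandell-Kolthoff reaction reports iodide released by human DIO3 during a 3-hour incubation with chemical. Inhibition scored as signal loss against DMSO controls.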

Molecules are shown by their SMILES. “And” between values parts separate entries of the source, which are not always exact repeats. Identical values can stand only once. Results filed as inconclusive are left out. Some compounds were tested as several samples or in several runs, with calls that do not always agree. The source made the active and inactive calls. The calls were made as follows, unless noted: active = hit-call score of the fitted dose curve at least 0.9, where 1 is the maximum; inactive = score below 0.9.

Take `COC(=O)NS(=O)(=O)c1ccc(N)cc1`: the result in assay [1] was inactive.

Consider `COc1cc(OC)nc(NC(=O)NS(=O)(=O)c2ncccc2OCC(F)(F)F)n1`, for which the call in [1], in assay [2] and in assay [3] was inactive.

For orientation: AC50 means the midpoint of the concentration-response curve, whichever way the signal moves. On to `C=C(C)CN(CC)c1c([N+](=O)[O-])cc(C(F)(F)F)cc1[N+](=O)[O-]`, for which the compound was called inactive in [1], in [2], in assay [3], in assay [10] and in assay [12]. Moreover, the AC50 in assay [4] was 12.8 µM (active); in assay [5], 18.6 µM (active); in assay [6] it was 16.9 µM (active); in assay [7] it was 13.3 µM (active); in assay [8] it was 16.4 µM (active); in [9], 22.1 µM (active). The AC50 was 22.2 µM (active) in assay [11]; 23.2 µM (active) in [13]; 18.1 µM (active) in [14]; 13.1 µM (active) in assay [15]; 14.1 µM (active) in assay [16]; 23.2 µM (active) in assay [17].

In the case of `CCOC(=O)C(C)OC(=O)c1cc(Oc2ccc(C(F)(F)F)cc2Cl)ccc1[N+](=O)[O-]` (centres undefined), the outcome in assay [1], in assay [4], in assay [5], in [2], in assay [6] and in assay [7] was inactive. Further, the outcome in assay [8], in assay [9], in assay [10], in assay [11], in assay [12] and in assay [13] was inactive. Further, the result in assay [14], in assay [15], in assay [16] and in [17] was inactive. Besides, the AC50 in [3] was 100 µM (active).

`Nc1cnn(-c2ccccc2)c(=O)c1Cl`: the outcome in assay [1] was inactive.

For the compound `COP(=S)(OC)Oc1ccc([N+](=O)[O-])c(C)c1`, the compound was called inactive in assay [1], in assay [4], in [5], in [2], in assay [3] and in assay [6]. The call in [7], in assay [8], in assay [9], in assay [10], in assay [11] and in assay [12] was inactive. The result in assay [13], in assay [14], in assay [15], in [16] and in assay [17] was inactive.

In the case of `CCC(C)n1c(=O)[nH]c(C)c(Br)c1=O` (centres undefined), the compound was called inactive in [1] and in assay [2].

On to `CNC(=O)Oc1cccc2ccccc12`, for which the outcome in [4], in assay [7], in [9], in [10], in assay [11] and in assay [12] was inactive. In addition, the call in assay [13], in assay [15] and in [16] was inactive. Further, the AC50 in [5] was 15 µM (active); in assay [6], 15 µM (active); in [7] it was 4.84 µM (active); in [8], 15 µM (active); in [13] it was 1 µM (active); in [14], 20.3 µM (active) and 22.6 µM (active). For the same compound, the half-maximal activity concentration (AC50) in assay [16] is 20.1 µM (active); in assay [17], 15 µM (active) and 5.05 µM (active).

Consider `O=c1n(Cl)c(=O)n(Cl)c(=O)n1Cl`, for which the call in assay [1] and in assay [3] was inactive.

Turning to `OC(c1ccc(Cl)cc1)(c1ccc(Cl)cc1)C(Cl)(Cl)Cl`, the results for the AC50 with DIO2 (gene 1734) and in the assay on DIO3 (gene 1735) were 76.4 µM (active) and 15.8 µM (active), respectively.
